Where a name gives a salt, the structure may show the parent alone.

This assay concerns Danio rerio larvae (5 dpf). Put plainly: habituation (activity change first vs second 5 min of 1-s interval sound, period 17) minus DMSO control (percentage points); higher = larger habituation measure than DMSO larvae. The following applies: 10 µM; exposure time: 3 h pre-incubation + 3 h imaging. The procedure:
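Wild-type 5 dpf zebrafish larvae (n=48 per drug, 96-well plates, 28.5 °C) were exposed to Tocris FDA-approved library compounds at 10 µM (0.1% DMSO) for 3 h before and 3 h during imaging. Images were taken every 6 s during visual (moving coloured lines) and acoustic stimuli, and larvae were tracked with the DeepLabCut-based Z-LaP Tracker. Each behavioural measure is the treated-group mean minus the DMSO vehicle control mean (n=844), in percentage points. This mapping covers compounds with 4-character plate codes.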
Turning to `CCOc1ccccc1OCCN[C@H](C)Cc1ccc(OC)c(S(N)(=O)=O)c1` [Tamsulosin hydrochloride], the habituation amounted to 1.59.

For `CCOC(=O)[C@H](CCc1ccccc1)N[C@@H](C)C(=O)N1[C@H](C(=O)O)C[C@@H]2CCC[C@@H]21` [Ramipril], the habituation is 0.42.

With `NS(=O)(=O)c1cc(C(=O)O)c(NCc2ccco2)cc1Cl` [Furosemide], the habituation is 2.23.

`CCOc1cc(CC(=O)N[C@@H](CC(C)C)c2ccccc2N2CCCCC2)ccc1C(=O)O` [Repaglinide]: the habituation was -7.53.

Consider `COCCCOc1cc(C[C@@H](C[C@H](N)[C@@H](O)C[C@H](C(=O)NCC(C)(C)C(N)=O)C(C)C)C(C)C)ccc1OC` [Aliskiren hemifumarate], for which the habituation was determined as 8.44.

For `CCOC(=O)c1ncn2c1CN(C)C(=O)c1cc(F)ccc1-2` [Flumazenil], the habituation was -2.62.

For the compound `COc1c(C)c2c(c(O)c1C/C=C(\C)CCC(=O)OCCN1CCOCC1)C(=O)OC2` [Mycophenolate mofetil], the habituation worked out at 4.4.

Turning to `Cn1nnc2c(C(N)=O)ncn2c1=O` [Temozolomide], the habituation came out at 4.81.

As to `CC(C)C(=O)Nc1ccc([N+](=O)[O-])c(C(F)(F)F)c1` [Flutamide], the habituation was -15.4.

For `CC(C)[C@H]1CC[C@H](C(=O)N[C@H](Cc2ccccc2)C(=O)O)CC1` [Nateglinide], the habituation was -2.04.

`COc1ccc(C[C@@H](C)NC[C@H](O)c2ccc(O)c(NC=O)c2)cc1` [Arformoterol tartrate]: the habituation was -3.57.

`C=C1[C@H](CO)[C@@H](O)C[C@@H]1n1cnc2c(=O)[nH]c(N)nc21` [Entecavir]: the habituation worked out at 1.2.

Turning to `CC(C)c1nc(N(C)S(C)(=O)=O)nc(-c2ccc(F)cc2)c1/C=C/[C@@H](O)C[C@@H](O)CC(=O)O` [Rosuvastatin calcium], the habituation stood at 1.27.

Regarding `Nc1nc2[nH]cc(CCc3ccc(C(=O)N[C@@H](CCC(=O)O)C(=O)O)cc3)c2c(=O)[nH]1` [Pemetrexed], the habituation is -1.84.

Turning to `CCCN(CCc1cccs1)[C@H]1CCc2c(O)cccc2C1` [Rotigotine hydrochloride], the habituation is -11.4.

As to `CCOc1nc2cccc(C(=O)O)c2n1Cc1ccc(-c2ccccc2-c2nnn[nH]2)cc1` [Candesartan], the habituation amounted to 5.98.

As to `CCCCC(=O)N(Cc1ccc(-c2ccccc2-c2nnn[nH]2)cc1)[C@H](C(=O)O)C(C)C` [Valsartan], the habituation was 2.48.

For `O=C(O[C@@H]1C[C@@H]2C[C@H]3C[C@H](C1)N2CC3=O)c1c[nH]c2ccccc12` [Dolasetron mesylate], the habituation is 1.05.

`CNC(=O)c1ccccc1Sc1ccc2c(/C=C/c3ccccn3)n[nH]c2c1` [Axitinib]: the habituation turned out to be 0.305.

`Nc1cccc2c1CN(C1CCC(=O)NC1=O)C2=O` (stereo not given) [Lenalidomide]: the habituation is -0.218.

Turning to `CCC(C)(C)C(=O)O[C@H]1C[C@@H](C)C=C2C=C[C@H](C)[C@H](CC[C@@H]3C[C@@H](O)CC(=O)O3)[C@H]21` [Simvastatin], the habituation was -1.02.

Turning to `Cc1ccccc1C(=O)Nc1ccc(C(=O)N2CCCC(O)c3cc(Cl)ccc32)c(C)c1` (stereo not given) [Tolvaptan], the habituation came out at 2.26.

Consider `COc1ccccc1OCCNCC(O)COc1cccc2[nH]c3ccccc3c12` (stereo not given) [Carvedilol], for which the habituation is -0.0437.

`CN(C)CCc1c[nH]c2ccc(Cn3cncn3)cc12` [Rizatriptan benzoate]: the habituation is -1.58.

For the compound `CO[C@H]1/C=C/O[C@@]2(C)Oc3c(C)c(O)c4c(O)c(c5c(nc6cc(C)ccn65)c4c3C2=O)NC(=O)/C(C)=C\C=C\[C@H](C)[C@H](O)[C@@H](C)[C@@H](O)[C@@H](C)[C@H](OC(C)=O)[C@@H]1C` [Rifaximin], the habituation was -3.24.

Consider `C[C@H](Cc1cc2c(c(C(N)=O)c1)N(CCCO)CC2)NCCOc1ccccc1OCC(F)(F)F` [Silodosin], for which the habituation stood at 7.86.

For `CC(C)CN(C[C@@H](O)[C@H](Cc1ccccc1)NC(=O)O[C@H]1CO[C@H]2OCC[C@H]21)S(=O)(=O)c1ccc(N)cc1` [Darunavir], the habituation was 0.657.

As for `CCOC(=O)C1=C(C)NC(C)=C(C(=O)OC)C1c1cccc(Cl)c1Cl` (stereo not given) [Felodipine], the habituation is -11.4.

In the case of `C[C@@H](O[C@H]1OCCN(Cc2n[nH]c(=O)[nH]2)[C@H]1c1ccc(F)cc1)c1cc(C(F)(F)F)cc(C(F)(F)F)c1` [Aprepitant], the habituation was 1.46.

For the compound `Cc1cccc(CN2CCN(C(c3ccccc3)c3ccc(Cl)cc3)CC2)c1` (stereo not given) [Meclizine dihydrochloride], the habituation is -12.4.

For `CN(CCOc1ccc(CC2SC(=O)NC2=O)cc1)c1ccccn1` (stereo not given) [Rosiglitazone], the habituation was found to be 2.04.

Turning to `CCCCC1=NC2(CCCC2)C(=O)N1Cc1ccc(-c2ccccc2-c2nnn[nH]2)cc1` [Irbesartan], the habituation was -1.18.

Regarding `OCCN(CCO)c1nc(N2CCCCC2)c2nc(N(CCO)CCO)nc(N3CCCCC3)c2n1` [Dipyridamole], the habituation stood at 5.96.

Consider `Clc1ccccc1C(c1ccccc1)(c1ccccc1)n1ccnc1` [Clotrimazole], for which the habituation is -2.1.

Regarding `Cc1ccc(NC(=O)c2ccc(CN3CCN(C)CC3)cc2)cc1Nc1nccc(-c2cccnc2)n1` [Imatinib mesylate], the habituation amounted to 1.88.

Regarding `CCCCc1nc(Cl)c(CO)n1Cc1ccc(-c2ccccc2-c2nnn[nH]2)cc1` [Losartan potassium], the habituation was 1.01.

`CCCN(CCC)S(=O)(=O)c1ccc(C(=O)O)cc1` [Probenecid]: the habituation is 3.79.

Regarding `CC(C)(C#N)c1cc(Cn2cncn2)cc(C(C)(C)C#N)c1` [Anastrozole], the habituation turned out to be 6.46.

As for `CC(C)N(CCCCOCC(=O)NS(C)(=O)=O)c1cnc(-c2ccccc2)c(-c2ccccc2)n1` [Selexipag], the habituation is -0.762.

For the compound `Cc1ccc(N(CC2=NCCN2)c2cccc(O)c2)cc1` [Phentolamine Mesylate], the habituation is 8.8.

The values are drawn from the supplement of paper PMC9950053.
